This passage reports outcome and Potency results from PubChem BioAssay (NCATS).

The nature of test [1]: Vero cells viability qHTS for Zika virus inhibitors (AID 1347167). The procedure, abridged:
(§1)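 Counter-screen for cytotoxicity of hits from NS2B-NS3 protease qHTS. Overnight-attached cells (2.5 x 10^5 cells/mL, DMEM/4% FBS) were dosed in titration, incubated 24 to 48 hours, then assayed by CellTiter Glo.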

Test [2] in a line: HepG2 cells viability qHTS for Zika virus inhibitors (AID 1347168). Further: potency means the concentration at half of the fitted maximal effect. The procedure, abridged: as §1
In general terms: In qHTS, concentration-response curves come from the screen itself.

A short description of test [3]: Tertiary RLuc qRT-PCR qHTS assay for Zika virus inhibitors (AID 1347169). Further: nearly all actives have a fitted effect of over 55% in size. Further: potency means the concentration at half of the fitted maximal effect. The procedure, abridged:
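Inhibition of ZIKV-RLuc replication in Vero cells, read as Renilla luminescence 1-1.5 hrs after live-cell substrate addition, following 48-72 hrs infection at MOI 1-2 in presence of compound.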

A short description of test [4]: OV-KATE Cancer Cell Toxicity qHTS against the NCATS CANVASS Library (AID 1347345). The procedure, abridged:
(§2)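 1000 cells/well; 4 h settle; 11-pnt titration; 72 h, 37 degrees C, 5% CO2; CellTiter-Glo, 15min RT; luminescence read.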

The nature of test [5]: HPAF-II Cancer Cell Toxicity qHTS against the NCATS CANVASS Library (AID 1347346). Further: nearly all actives have a fitted effect of over 55% in size. The method in brief: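 Luminescence from CellTiter-Glo, added after 72 h compound exposure and a 15 min room-temperature incubation, served as the viability readout. HPAF-II cells (1000/well) received an 11-point concentration series.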
A short description of test [6]: UWB1.289 Cancer Cell Toxicity qHTS against the NCATS CANVASS Library (AID 1347347). Further: potency means the concentration at half of the fitted maximal effect; nearly all actives have a fitted effect of over 60% in size. The settings on record: UWB1.289 viability, CellTiter-Glo luminescence, 72 h. The procedure, abridged: as §2
Test [7] can be described thus: OV-SAHO Cancer Cell Toxicity qHTS against the NCATS CANVASS Library (AID 1347348). Further: nearly all actives have a fitted effect of over 55% in size. The method in brief: as §2
The nature of test [8]: Panc-1005 Cancer Cell Toxicity qHTS against the NCATS CANVASS Library (AID 1347349). Further: nearly all actives have a fitted effect of over 60% in size. Further: potency means the concentration at half of the fitted maximal effect. The method in brief:
as §2

Test [9] can be described thus: U-118MG Cancer Cell Toxicity qHTS against the NCATS CANVASS Library (AID 1347351). The procedure, abridged:
as §2

The nature of test [10]: COV-362 Cancer Cell Toxicity qHTS against the NCATS CANVASS Library (AID 1347352). The procedure, abridged: (§3)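 Luminescent ATP read-out (CellTiter-Glo, 15min at room temperature) measures survival after cells face an 11-point compound series for 72 hours at 37 degrees C/5% CO2.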
Test [11] in a line: A2780 Cisplatin Sensitive Ovarian Cancer Cell Toxicity qHTS against the NCATS CANVASS Library (AID 1347353). Further: nearly all actives have a fitted effect of over 60% in size. The settings on record: A2780 ovarian cancer viability, ATPLite luminescence, 72 h; at 46.1 µM (top of the series). The method in brief:
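Luminescent ATP content (ATPLite, 10 min at room temperature) served as the read-out after cells had been exposed to compounds for 72 hours at 37 °C. Dosing followed an 11-point concentration series.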

Test [12] in a line: UWB1.289-WTBRCA1 Cancer Cell Toxicity qHTS against the NCATS CANVASS Library (AID 1347354). The procedure, abridged:
as §3

The nature of test [13]: HEK-293 Cancer Cell Toxicity qHTS against the NCATS CANVASS Library (AID 1347355). Further: nearly all actives have a fitted effect of over 65% in size. The settings on record: HEK-293 viability, CellTiter-Glo luminescence, 72 h; at 46.1 µM (top of the series). The method in brief:
as §3

Test [14] can be described thus: HPAF-II 24hr Apoptosis Induction qHTS against the NCATS CANVASS Library (AID 1347356). The method in brief: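 Luminescent caspase-3/7 signal (DEVD substrate, Caspase-Glo) served as read-out, taken 15 min after reagent addition to HPAF-II cells exposed 24 h to compounds.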
Test [15] can be described thus: HEK293 18hr Apoptosis Induction qHTS against the NCATS CANVASS Library (AID 1347357). The method in brief:
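Natural products applied to HEK293 for 18 hr; Caspase-Glo 3/7 readout.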

Test [16] in a line: HPAF-II 12hr Apoptosis Induction qHTS against the NCATS CANVASS Library (AID 1347358). The procedure, abridged:
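500 HPAF-II cells/well; cmpds 11-pt; 12 hr, 37 degrees C/5% CO2; Caspase-Glo 3/7 added, 15 min RT dark; luminescence read. Doxorubicin titration as control.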

Test [17] can be described thus: HEK293 24hr Apoptosis Induction qHTS against the NCATS CANVASS Library (AID 1347359). The procedure, abridged:
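HEK293 cells (500/well, DMEM + 10% FBS) were exposed to compounds in an 11-point series for 24 hours at 37 degrees C, then caspase-3/7 activity was read by Caspase-Glo DEVD luciferase luminescence after 15 min.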

Test [18] is described as follows: HPAF-II 18hr Apoptosis Induction qHTS against the NCATS CANVASS Library (AID 1347360). The procedure, abridged: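 Luminescent DEVD-substrate signal, proportional to caspase activity, is measured in HPAF-II cells after 18-hour treatment across a concentration series; doxorubicin serves as control.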
The nature of test [19]: HEK293 12hr Apoptosis Induction qHTS against the NCATS CANVASS Library (AID 1347361). The procedure, abridged:
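Luminescent caspase-3/7 signal, proportional to enzyme activity, was recorded from HEK293 cultures in DMEM + 10% FBS treated for 12 hours with titrated natural products (11 points). Doxorubicin (0.1nM - 4uM) served as control.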

Test [20] in a line: SW1088 Cancer Cell Toxicity qHTS against the NCATS CANVASS Library (AID 1347350). Further: potency means the concentration at half of the fitted maximal effect; nearly all actives have a fitted effect of over 75% in size. The settings on record: SW1088 viability, CellTiter-Glo luminescence, 72 h. The method in brief:
as §2

Results filed as inconclusive are left out. Activity calls are given as the source filed them. The call rests on the fitted dose curve; in most records, active means well fitted curve in the direction sought with a large enough effect; inconclusive means small, poorly fitted or top-dose-only effect, or another doubt; inactive means no such curve, though single readings can be large; an effect the other way counts as inactive or inconclusive.

For the compound `c1cc(N[C@@H]2CCNC2)nc(-c2cnc3ccc(-c4cn[nH]c4)cn23)c1`, in test [1], the compound was called inactive. In addition, the Potency result in test [2] and in [3] was “inactive” throughout.

Regarding `O=c1c(O)c(-c2ccc(O)c(O)c2)oc2cc(O)ccc12`, the Potency entry in test [3] and in test [8] was “inactive” throughout. For the same compound, the compound was called inactive in test [4], in test [5], in [7], in test [9], in test [10] and in test [11]. In addition, the compound was called inactive in [12], in [13], in test [14], in test [15], in [16] and in [17]. Moreover, the call in test [18] and in test [19] was inactive. In addition, in test [6], the Potency was 7.47 µM (active).

Turning to `CNC(=O)c1cccc(-c2ccc3c(N4CCOC[C@H]4C)nc(N4CCOC[C@H]4C)nc3n2)c1`, the compound was classed as inactive in test [1]. The Potency result in [2] is “inactive”.

Regarding `CN(C)CC(=O)N1CCC(c2ccc(NC(=O)c3ncc(C#N)[nH]3)c(C3=CCCCC3)c2)CC1`, the Potency entry in [3] was “inactive”.

Turning to `C[C@H]1COc2c(N3CCN(C)CC3)c(F)cc3c(=O)c(C(=O)O)cn1c23`, in [1], the result was inactive. The Potency entry in [2] and in test [3] was “inactive” throughout.

For `COc1ccc(S(=O)(=O)Nc2cc(-c3c(O)ccc4ccccc34)c(O)c3ccccc23)cc1`, in test [1], the compound was classed as inactive.

Consider `C=C(C)[C@@H]1CC[C@]2(C(=O)O)CC[C@]3(C)[C@H](CC[C@@H]4[C@@]5(C)CC[C@H](O)C(C)(C)[C@@H]5CC[C@]43C)[C@@H]12`, for which the results for the Potency in test [8] and in test [20] were 18.8 µM (active) and 4.73 µM (active), respectively. For the same compound, the result in test [9], in test [14], in test [15], in [16], in test [17] and in test [18] was inactive. The compound was called inactive in test [19].

As for `CCCCCCCCc1ccc(CCC(N)(CO)CO)cc1`, the results for the Potency in test [2] and in [3] were 26.2 µM (active) and 16.5 µM (active), respectively.

In the case of `CC(C)c1cc(C(C)C)c(CC(=O)NS(=O)(=O)Oc2c(C(C)C)cccc2C(C)C)c(C(C)C)c1`, the result in [1] was inactive. Further, the Potency in [3] is 5.87 µM (active).

Consider `Cc1ccc(-n2[nH]c(C)c(N=Nc3cccc(-c4cccc(C(=O)O)c4)c3O)c2=O)cc1C`, for which, in [1], the compound was called inactive. In addition, the Potency result in test [2] was “inactive”.

Consider `CN[C@@H]1C[C@H]2O[C@@](C)([C@H]1OC)n1c3ccccc3c3c4c(c5c6ccccc6n2c5c31)C(=O)N[C@H]4O`, for which the Potency in test [2] was 10.4 µM (active).
